From the supplement of paper PMC6555819

Key:
Test in all cases: PBM binding z-score (relative to random genomic background probes); higher = stronger binding; sequences stand for … in GC…GCGATTGACAGCGTAGAATGAAGG
[1] = tested on: FXR:RXRa (NR concentration 270 nM, RXRa partner concentration 90 nM)
Outline: (§1)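 Random background probes are the reference for binding z-scores. These scores derive from regression-normalized fluorescence on custom Agilent 4×180K protein-binding microarrays incubated 1 h with ligand-free nuclear receptor dimers. Binding was detected with antibodies against each partner (one per run).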

[2] = tested on: LXRa:RXRa (NR concentration 270 nM, RXRa partner concentration 90 nM)
Outline: as §1

[3] = tested on: LXRa homodimer (NR concentration 270 nM)
Outline: as §1

[4] = tested on: LXRb:RXRa (NR concentration 270 nM, RXRa partner concentration 90 nM)
Outline: as §1

[5] = tested on: LXRb homodimer (NR concentration 270 nM)
Outline: as §1

[6] = tested on: PPARa:RXRa (NR concentration 270 nM, RXRa partner concentration 90 nM)
Outline: as §1

[7] = tested on: PPARg:RXRa (NR concentration 180 nM, RXRa partner concentration 90 nM)
Outline: as §1

[8] = tested on: PPARg:RXRa 270nM:90nM, anti-RXR (NR concentration 270 nM, RXRa partner concentration 90 nM)
Outline: as §1

[9] = tested on: PPARg:RXRa 30nM:10nM, anti-RXR (NR concentration 30 nM, RXRa partner concentration 10 nM)
Outline: as §1

[10] = tested on: PPARg:RXRa 90nM:30nM, anti-RXR (NR concentration 90 nM, RXRa partner concentration 30 nM)
Outline: as §1

[11] = tested on: PPARg:RXRa DBDmut IVT, anti-RXR (DBD mutation: RXRa K156A/R161A, NR concentration 270 nM, RXRa partner concentration 90 nM)
Outline: as §1

[12] = tested on: PPARg:RXRa IVT, anti-PPARg (NR concentration 270 nM, RXRa partner concentration 90 nM)
Outline: as §1

[13] = tested on: PPARg DBDmut:RXRa IVT, anti-PPARg (DBD mutation: PPARg1 K132A/R137A, NR concentration 270 nM, RXRa partner concentration 90 nM)
Outline: as §1

[14] = tested on: PPARg DBDmut IVT, anti-PPARg (DBD mutation: PPARg1 K132A/R137A, NR concentration 270 nM)
Outline: as §1

[15] = tested on: PPARg homodimer (NR concentration 180 nM)
Outline: as §1

[16] = tested on: PXR:RXRa (NR concentration 270 nM, RXRa partner concentration 90 nM)
Outline: as §1

[17] = tested on: PXR homodimer (NR concentration 270 nM)
Outline: as §1

[18] = tested on: RARa:RXR (NR concentration 270 nM, RXRa partner concentration 90 nM)
Outline: as §1

[19] = tested on: RARa homodimer (NR concentration 270 nM)
Outline: as §1

[20] = tested on: RARb:RXRa (NR concentration 270 nM, RXRa partner concentration 90 nM)
Outline: as §1

| Sequence | PBM binding z-score [1] | PBM binding z-score [2] | PBM binding z-score [3] | PBM binding z-score [4] | PBM binding z-score [5] | PBM binding z-score [6] | PBM binding z-score [7] | PBM binding z-score [8] | PBM binding z-score [9] | PBM binding z-score [10] | PBM binding z-score [11] | PBM binding z-score [12] | PBM binding z-score [13] | PBM binding z-score [14] | PBM binding z-score [15] | PBM binding z-score [16] | PBM binding z-score [17] | PBM binding z-score [18] | PBM binding z-score [19] | PBM binding z-score [20] |
| --- | --- | --- | --- | --- | --- | --- | --- | --- | --- | --- | --- | --- | --- | --- | --- | --- | --- | --- | --- | --- |
| CCGACTGAGGCAAAGGTTACCATACTCAGTACGA | 0.7 | 1.19 | -0.159 | 1.48 | -0.611 | 3.69 | 6.77 | 6.76 | 4.81 | 6.88 | 0.849 | 2.47 | -0.356 | -0.203 | 1.16 | 1.56 | 0.0581 | 2.31 | 0.408 | 1.78 |
| TCTATTAGTTGATAAGGGCAACCGAAACAGCGGA | 0.612 | 0.486 | 0.203 | 0.463 | 0.396 | 0.736 | 0.322 | 1.86 | 3.81 | 2.97 | 1.65 | 0.714 | 0.803 | 1.07 | 0.853 | 0.671 | 0.649 | 0.881 | 0.996 | 1.6 |
| GCTGCTAGGTCTGGTTGGTCAGCTAACGGGTACG | -0.623 | -0.65 | -0.365 | -0.912 | -0.475 | -0.774 | -0.79 | -0.447 | -1.15 | -0.815 | -0.0168 | -0.444 | -1.29 | -0.941 | -0.461 | -0.762 | -0.661 | -0.909 | -0.893 | 0.00464 |
| TCTTGTGGATCAGCAGGTTAAGAAAGCTGGCCAA | 0.261 | 0.254 | -0.184 | 0.0295 | -0.411 | 0.761 | -0.589 | 1.27 | 2.47 | 1.83 | 1.59 | 0.745 | -0.449 | 0.165 | 0.237 | 0.354 | -0.204 | 0.573 | 0.249 | 0.338 |
| TAGCTTAGGTCATGCGGGCCAGTATAGTGTCGGC | 4.63 | 3.38 | 0.514 | 1.93 | 0.519 | 3.57 | 1.32 | 1.95 | 0.0747 | 0.973 | 1.52 | 1.65 | 1.35 | 0.321 | 1.44 | 1.85 | -0.011 | 2.73 | -0.0276 | 3.87 |
| CCCATTAGTTGACCATAAGGGCAACCGAAGCTCG | 1.1 | 0.851 | 0.582 | 0.755 | 0.614 | 0.65 | 0.359 | 0.482 | -0.068 | 0.346 | -0.253 | 0.593 | 0.0546 | -0.0766 | 2.18 | 0.867 | 0.974 | 1.05 | 1.57 | 1.7 |
| CCTAGCAGGCCAATCTGGGTCACCCAAGGCTTGA | 0.68 | 1.16 | -0.385 | 0.427 | -0.863 | 3.04 | 2.45 | 2.51 | -0.13 | 1.89 | 3.64 | 4.92 | -0.253 | -1.35 | 0.456 | 1.03 | -0.451 | 1.59 | -0.135 | 1.62 |
| CAAATTAGGTCAAGGTCAAAGTCGGTTTGTGCCA | 6.89 | 5.96 | 4.73 | 4.86 | 2.29 | 6.17 | 9.22 | 8.16 | 6.73 | 8.31 | 8.62 | 8.52 | 4.74 | 1.94 | 5.8 | 5.5 | 3.06 | 5.77 | 4.26 | 5.2 |
